Hits are enriched below; roughly 0.86% of the tested compounds scored in any of these assays.
TAR Tat displ: HIV-1 TAR-Tat binding disruption; z-score (test concentration not listed); AID 1259389; actives 0.6% (n = 100,000); HIV-1 TAR RNA, Tat peptide displacement FRET; hits give high values; active = z-score of 3 or more in at least 2 runs
CDC25B CDK2 inh: human CDC25B-CDK2/CyclinA binding inhibition | z-score (no concentration beside the values) | P30305+P24941 | HTRF CDC25B-CDK2/CyclinA binding, anti-His/anti-Flag; hits give high values | actives 0.72% (n = 94,000) | AID 1259370; in the data active = z-score above about 3.2
A number is an active result; i = inactive; nt = no result given.

SMILES	TAR Tat displ	CDC25B CDK2 inh
CCOC(=O)c1[nH]c2sc3c(c2c1N)CCCC3	5.16	16.8
COc1cccc(OCc2cc(=O)n3ccsc3n2)c1	i	i
Cn1c(C(=O)NCc2ccco2)cc2oc3ccccc3c21	nt	i
Cn1c(=O)oc2cc(S(=O)(=O)CCC(=O)Nc3ccccc3F)ccc21	i	nt
COc1ccc(S(=O)(=O)N2CCC(CN)CC2)cc1OC	i	i
O=C(CCN1C(=O)/C(=C/c2ccc3c(c2)OCO3)SC1=S)Nc1nc(-c2ccccc2)cs1	nt	i
CCCn1c2ccccc2c2nnc(SC(CC)C(=O)Nc3cc(C)on3)nc21 (stereo not drawn)	i	17
O=C1CC(=O)Nc2cc(S(=O)(=O)Nc3ccc4c(c3)OCO4)ccc2N1	17.7	nt
ON=C(c1nc2ccccc2[nH]1)c1nc2ccccc2[nH]1	nt	i
Cc1ccc(Nc2c3c(nc4ncnn24)CCC3)cc1Cl	i	nt
O=C1C[C@@H](c2ccc(O)cc2)Oc2cc(O[C@@H]3O[C@H](CO)[C@@H](O)[C@H](O)[C@H]3O)cc(O)c21	i	nt
COc1cc(/C=N/N=C2/NC(=O)CCS2)cc(OC)c1	nt	i
O=C(NCCCc1ccco1)C1CCCN(c2nnc(N3CCCC3=O)s2)C1 (stereo not drawn)	i	nt
CSc1nnc(S/C(C(C)=O)=C(/C)O)s1	nt	16
CCCCNc1ncnc2sc(C(=O)O)c(C)c12	i	nt
O=S(=O)(c1ccc(F)cc1)N1CCCC1c1cccs1 (stereo not drawn)	i	i
Oc1ccc(CN2CCCCC2)c2cccnc12	i	13.9
Cc1ccc(S(=O)(=O)Nc2cc(Sc3nc4ccccc4[nH]3)c(O)c3ccccc23)cc1	nt	18
Cc1ccc(-n2nc3ccc(N)cc3n2)cc1	i	i
CC1CCC(NC(=O)C2(C)Cn3c(cc4occc43)C(=O)N2Cc2cccs2)CC1 (stereo not drawn)	10.3	nt
O=c1c(-c2cc(O)c(O)c(O)c2)coc2cc(O)c(O)c(O)c12	26	nt
CCNC(=O)c1cn2c3c(ccc(Cl)c3c1=O)OC(C)C2 (stereo not drawn)	i	nt
O=C(Nc1cccc(C(F)(F)F)c1)C1c2ccccc2C(=O)N2CCc3ccccc3C12 (stereo not drawn)	nt	i
N#CC1=C2SCN(c3ccccc3F)CN2C(=O)CC1c1c(F)cccc1Cl (stereo not drawn)	i	i
Cc1noc2ncnc(Nc3cccc(Cl)c3)c12	i	nt
SMILES	TAR Tat displ	CDC25B CDK2 inh
CC1=NN(c2nc(-c3ccc(Br)cc3)cs2)C(=O)/C1=C\c1ccc2c(c1)OCO2	nt	20.9
COc1ccc(NC(=O)Nc2nnc(CC(=O)Nc3ccc(C)cc3)s2)cc1	nt	5.53
CC1CCC(NC(=O)CCS(=O)(=O)c2cccc3nonc23)CC1 (stereo not drawn)	i	nt
O=C(c1cc2c(s1)-c1ccccc1OC2)N1CCCc2ccccc21	i	i
Cc1ccc([C@H]2C(C#N)=C(N)Oc3cc(C)oc(=O)c32)o1	nt	i
COC(=O)CCC(C)C1CCC2C3CCC4C[C@H](O)CC[C@]4(C)C3C[C@H](O)[C@]12C (stereo partly drawn)	i	nt
CC1SCC(=NOC(=O)c2ccccc2Cl)CS1 (stereo not drawn)	nt	12.9
N#CC1=C2N=C(N)c3ccccc3N2C2=C(C(=O)CCC2)C1c1ccccc1Cl (stereo not drawn)	i	i
COCCn1nnc2cc(S(=O)(=O)N(C)CC(=O)O)ccc21	i	i
COc1ccc(OC)c(NS(=O)(=O)c2ccc3c(c2)CC(C)N3C(=O)C2CCC2)c1 (stereo not drawn)	i	nt
CC1O[C@@H](Oc2c(-c3ccc(O)c(O)c3)oc3cc(O)cc(O)c3c2=O)[C@H](O)[C@H](O)[C@H]1O (stereo partly drawn)	i	nt
COc1cc(OC)cc(C(=O)Nc2nc3c(s2)CCc2ccc(OC)cc2-3)c1	i	i
O=C1CC(c2ccco2)CC2=C1C(c1ccccc1)C1=C(N2)c2ccccc2C1=O (stereo not drawn)	i	12
CCC(CC)C(=O)Nc1cc(-c2cn3cccnc3n2)ccc1C	nt	i
C=CCNc1nc2c3ccccc3n(C(C)=O)c2s1	i	i
COc1cc(NS(=O)(=O)c2ccc3c(c2)NC(=O)CCS3)cc(OC)c1	i	nt
Oc1ccc(CN2CCN(c3ccccc3)CC2)c2cccnc12	i	nt
Cc1cc(C)c(Cn2c3ccccc3c3cnn(CC(=O)O)c(=O)c32)c(C)c1	i	i
COc1cccc(-c2nc3c(c(=O)[nH]2)Cc2ccccc2O3)c1O	i	i
CC(C)c1ccc([C@@H]2Nc3ccc(C(=O)O)cc3[C@@H]3C=CC[C@@H]32)cc1	nt	i
Cc1c(C(=O)Cn2ccnc2)sc2ccc(Cl)cc12	nt	13.6
Cn1c(SCc2cc(=O)c3cccc(F)c3[nH]2)nnc1-c1ccccc1	i	nt
O=c1cc(-c2ccccc2)oc2cc(O)c(O)c(O)c12	29	nt
O=C(CCC1=NS(=O)(=O)c2cc(Br)cnc2N1)N1CCOCC1	nt	i
COc1ccc(Nc2ncnc3sc(C(=O)O)c(C)c23)c(OC)c1	i	nt
SMILES	TAR Tat displ	CDC25B CDK2 inh
C=CCNC(=O)Nc1ccc2snnc2c1	i	10
CC(C)Cc1nn2c(=O)cc(COC(=O)c3cccs3)nc2s1	i	nt
Cc1cccc(-c2noc(CNS(=O)(=O)c3ccc(Br)cc3)n2)c1	i	i
CC1CCCN(c2cc(NCC(=O)O)c3c4c(onc24)-c2ccccc2C3=O)C1 (stereo not drawn)	i	3.04
COC(=O)c1[nH]c2sc3c(c2c1N)CCCC3	6.97	14.2
COc1cc(OC)c2nc(C)c3c(c2c1)CN(C(=O)Nc1cccc(C(F)(F)F)c1)C3	nt	15
Cc1c(C(=O)O)sc2ncnc(Nc3ccc(F)c(Cl)c3)c12	20	nt
FC(F)(F)C(=C(NC(=S)n1cnc2ccccc21)C(F)(F)C(F)(F)F)C(F)(F)F	nt	i
O=C(NCc1ccccc1)Nc1ccc2snnc2c1	i	11
O=C(CSc1ccccc1)OCc1cc(=O)n2nc(-c3cccs3)sc2n1	i	nt
CCOC(=O)c1ccc(NC2=C(N3CCCCC3)C(=O)c3ccccc3C2=O)cc1	nt	17
CC1CCCN(c2cc(NCCO)c3c4c(onc24)-c2ccccc2C3=O)C1 (stereo not drawn)	i	i
N#CC1=C2SCN(c3cccc(Cl)c3)CN2C(=O)CC1c1ccccc1 (stereo not drawn)	i	9.2
COc1ccccc1-c1csc(-c2c(N)c(C(=O)c3ccccc3)n3ccccc23)n1	i	i
Cc1nc(Nc2ncc3c(n2)CC(c2ccco2)CC3=O)nc2ccccc12 (stereo not drawn)	i	i
Cn1c(=O)n(C/C=C/c2ccccc2)c(=O)c2c1nc1n2CCN1c1ccc(F)cc1	12	nt
